Most compounds without a hit are left out; they make up all but 6.8% or so of the library.
Pf Dd2 inh – blocks growth of Plasmodium falciparum Dd2 parasites; P. falciparum Dd2 growth, SYBR Green, 72 h; hits give low values; activity change, % at 10 µM; hit rate 2.3% among 94,000; in the data active = activity change below about -80%; inconclusive = no clear call, values can overlap the other calls
T cruzi growth-1 – inhibitors of T. cruzi proliferation. T. cruzi beta-gal in NIH3T3, GalScreen luminescence, 90 h. inhibition, % at 8.34 µM. hit rate 5.9% among 77,000. AID 624255;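 active = mean inhibition above about 93%, with at least 55% of replicates each passing it, limit read from the data, passing the limit was not always enough; inconclusive = only one of those two conditions holds; inactive = neither condition holds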
C diff growth – blocks growth of Clostridium difficile. hit rate 0.25% among 86,000. AID 1259249. growth activity, negative = inhibition, % at 16 µg/mL (by protocol). Clostridium difficile clinical isolate growth, OD600, 24 h; hits give low values;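 active = mean growth activity at or below -80% and every replicate also at or below -80%; inconclusive = mean at or below -80% but some replicate above -80%; inactive = mean growth activity above -80%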
T cruzi growth-2 – inhibitors of T. cruzi proliferation; shares compounds with T cruzi growth-1; T. cruzi beta-gal in NIH3T3, GalScreen luminescence, 90 h; inhibition, % at 8.35 µM; hit rate 72% among 5,600;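 active = mean replicate inhibition above about 95% and at least 55% of replicates individually reaching it, limit read from the data; inconclusive = only one of the two criteria is met; inactive = neither criterion is met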
T cruzi growth-3 – blocks T. cruzi growth in NIH3T3 host cells; shares compounds with T cruzi growth-1; T. cruzi beta-gal in NIH3T3, GalScreen luminescence, 90 h; inhibition, % at 2.09 µM; hit rate 21% among 5,600;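 active = mean inhibition above about 95%, with at least 55% of replicates also reaching it, limit read from the data; inconclusive = meets just one of the two conditions; inactive = meets neither condition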
3T3 cytotox – NIH/3T3 (mouse) viability loss; hit rate 14% among 5,600; shares compounds with T cruzi growth-1; AID 651742; NIH/3T3 viability, CellTiter-Glo ATP luminescence, 90 h; cytotoxicity (signal decrease), % at 8.35 µM;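 active = mean signal decrease across replicates above about 35% based on untreated-well scatter, with enough replicates individually passing, limit read from the data; inconclusive = no rule stated though some were filed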
3T3 cytotox 2 – NIH/3T3 (mouse) viability loss | shares compounds with T cruzi growth-1 | NIH/3T3 viability, CellTiter-Glo ATP luminescence, 90 h | inhibition, % at 24.9 µM | hit rate 56% among 5,600;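 active = mean loss of cell viability signal at or above a set limit, and enough replicates individually reaching it; inconclusive = meets only the mean limit or only the replicate share; inactive = meets neither condition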
A number is an active result; - = inactive; ? = inconclusive; . = not tested or not shown.

SMILES	Pf Dd2 inh	T cruzi growth-1	C diff growth	T cruzi growth-2	T cruzi growth-3	3T3 cytotox	3T3 cytotox 2
C[C@H]1CN([C@@H](C)CO)C(=O)Cc2cc(NC(=O)CCC(F)(F)F)ccc2O[C@@H]1CN(C)C(=O)Nc1ccccc1	-	-	-	.	.	.	.
O=C(Nc1ccc(F)cc1)N1C[C@H]2[C@@H](c3ccccc31)[C@@H](CO)N2C(=O)c1cccnc1	-	-	-	.	.	.	.
CO[C@H]1CN(C)C(=O)c2ccc(NC(=O)c3ccc4c(c3)OCO4)cc2OC[C@@H](C)N(CC2CC2)C[C@@H]1C	-	.	.	.	.	.	.
COCC#Cc1ccc2c(c1)O[C@H](CN(C)Cc1cccnc1)[C@@H](C)CN([C@H](C)CO)S2(=O)=O	-	-	-	.	.	.	.
CNC[C@H]1Oc2c(NC(=O)Nc3ccc(C(F)(F)F)cc3)cccc2C(=O)N([C@H](C)CO)C[C@@H]1C	-	-	-	.	.	.	.
CCC(=O)Nc1ccc2c(c1)OC[C@H](C)N(C(=O)c1ccc(F)cc1)C[C@H](C)[C@@H](OC)CN(C)C2=O	-	.	-	.	.	.	.
C/C=C/c1ccc2c(c1)O[C@@H](CN(C)Cc1ccncc1)[C@H](C)CN([C@@H](C)CO)S2(=O)=O	-	108.2	-	107.8	104.7	-	57.0
COc1ccc(NC(=O)Nc2cccc3c2O[C@H](CN(C)C(=O)Nc2ccc(C(F)(F)F)cc2)[C@@H](C)CN([C@@H](C)CO)C3=O)cc1	-	-	-	.	.	.	.
C/C=C/c1ccc2c(c1)O[C@H](CN(C)Cc1ccncc1)[C@H](C)CN([C@@H](C)CO)S2(=O)=O	-	-	-	.	.	.	.
Cc1ccc(S(=O)(=O)N(C)C[C@@H]2Oc3cc(C#Cc4ccncc4)ccc3S(=O)(=O)N([C@H](C)CO)C[C@@H]2C)cc1	-	-	-	.	.	.	.
CC(C)CC#Cc1ccc2c(c1)O[C@H](CN(C)Cc1cccnc1)[C@H](C)CN([C@H](C)CO)S2(=O)=O	.	106.1	-	104.3	-	-	103.3
C[C@H]1CCCCO[C@@H](CN(C)C(=O)Nc2ccccc2)[C@@H](C)CN([C@@H](C)CO)C(=O)c2cc(NC(=O)NC3CCCCC3)ccc2O1	-	97.8	.	?	-	-	-
CCCC#Cc1ccc([C@H]2[C@H](CO)N3CCCCN(CC4CC4)C[C@@H]23)cc1	-	98.4	-	109.0	-	?	105.2
COc1ccc(CN(C)C[C@@H]2OCCCC[C@@H](C)Oc3ccc(NS(C)(=O)=O)cc3C(=O)N([C@H](C)CO)C[C@@H]2C)cc1	-	-	-	.	.	.	.
O=C(C[C@H]1CC[C@H]2[C@@H](COC[C@H](O)CN2C(=O)Nc2ccc(Cl)c(Cl)c2)O1)NCc1ccc(Cl)c(Cl)c1	-	97.0	.	-	-	40.6	105.4
CNC[C@H]1Oc2ccc(NC(=O)NC3CCCCC3)cc2CC(=O)N([C@H](C)CO)C[C@@H]1C	-	-	-	.	.	.	.
C[C@H]1CN([C@@H](C)CO)C(=O)c2cc(C#Cc3cccc(F)c3)cnc2O[C@@H]1CN(C)C(=O)C1CCCCC1	-89	114	.	113	-	-	76
COc1ccc(C#Cc2ccc([C@@H]3[C@H]4CN(C(=O)c5ccc(F)cc5)CC(=O)N4[C@H]3CO)cc2)cc1	-	.	-	.	.	.	.
CCCNC(=O)[C@@H]1[C@@H](CO)[C@@H]2Cn3c(ccc(-c4ccc(F)cc4)c3=O)[C@@H]2N1C	-	-	-	.	.	.	.
Cc1ccc(S(=O)(=O)Nc2ccc3c(c2)C(=O)N([C@H](C)CO)C[C@H](C)[C@@H](CN(C)S(=O)(=O)c2cccs2)OCCCC[C@H](C)O3)cc1	.	.	-	.	.	.	.
C[C@@H]1CN([C@H](C)CO)C(=O)c2cc(C#CC3CCCCC3)cnc2O[C@H]1CN(C)C(=O)NC1CCCC1	-	-	-	.	.	.	.
C[C@@H]1CN([C@@H](C)CO)C(=O)c2cc(C#CC3CC3)cnc2O[C@H]1CN(C)Cc1ccccn1	-	-	-	.	.	.	.
C[C@H]1CN([C@@H](C)CO)C(=O)c2cc(/C=C/c3ccccc3)cnc2O[C@@H]1CN(C)S(=O)(=O)c1ccc(F)cc1	-	83.3	-	100.0	-	-	-
C[C@H](CO)N1C[C@H](C)[C@@H](CN(C)Cc2ccccc2)Oc2cc(-c3ccncc3)ccc2S1(=O)=O	-	117.4	-	99.1	103.1	71.0	75.9
COCc1cn(CC[C@@H]2CC[C@@H](NC(=O)c3ccncc3)[C@@H](CO)O2)nn1	-	126.7	.	-	-	-	-
SMILES	Pf Dd2 inh	T cruzi growth-1	C diff growth	T cruzi growth-2	T cruzi growth-3	3T3 cytotox	3T3 cytotox 2
O=C(Nc1cc(F)ccc1F)N[C@H]1CC[C@H](CC(=O)N2CCc3ccccc3C2)O[C@H]1CO	-	-	.	.	.	.	.
COc1ccc(-c2ccc([C@H]3[C@@H](CO)N4CCCCN(CC5CCOCC5)C[C@@H]34)cc2)cc1	-	98.8	-	?	-	?	77.9
Cc1noc(C)c1NC(=O)Nc1cccc2c1O[C@H](CN(C)S(=O)(=O)c1ccccc1)[C@H](C)CN([C@H](C)CO)C2=O	-	-	.	.	.	.	.
CCCC#Cc1ccc2c(c1)O[C@@H](CN(C)Cc1cccnc1)[C@H](C)CN([C@H](C)CO)S2(=O)=O	-	119	-	97	96	45	105
COc1cccc(-c2ccc([C@@H]3[C@H]4CN(S(=O)(=O)c5cccs5)CCCCN4[C@H]3CO)cc2)c1	-	-	-	.	.	.	.
C[C@@H]1CN([C@H](C)CO)C(=O)c2cc(NC(=O)Nc3ccc4c(c3)OCO4)ccc2O[C@H]1CN(C)Cc1ccc(C(=O)O)cc1	-	-	-	.	.	.	.
C[C@H]1CN([C@@H](C)CO)C(=O)c2cccc(NC(=O)Nc3ccc4c(c3)OCO4)c2O[C@H]1CN(C)Cc1ccc(C(F)(F)F)cc1	-	-	-	.	.	.	.
Cc1cccc(-c2ccc([C@H]3[C@H]4CN(S(=O)(=O)c5cccs5)CCCCN4[C@H]3CO)cc2)c1	-	107	-	103	99	-	46
Cc1ccc(S(=O)(=O)Nc2ccc3c(c2)C(=O)N([C@H](C)CO)C[C@H](C)[C@H](CN(C)C(=O)Nc2ccccc2)OCCCC[C@@H](C)O3)cc1	-	-	.	.	.	.	.
O=C(c1cccc(F)c1)N1CCCCN2[C@H](CO)[C@H](c3ccc(/C=C/c4ccccc4)cc3)[C@@H]2C1	-	114	-	100	110	-	99
CN(C)c1ccc2c(c1)[C@H]1C[C@@H](CC(=O)N3CCc4ccccc4C3)O[C@@H](CO)[C@H]1O2	-	-	-	.	.	.	.
C[C@H]1CCCCO[C@@H](CN(C)C(=O)Nc2ccc(F)cc2)[C@@H](C)CN([C@@H](C)CO)C(=O)c2cc(NC(=O)C3CCCCC3)ccc2O1	-	-	-	.	.	.	.
C[C@H](O)C#Cc1ccc2c(c1)O[C@@H](CN(C)C(=O)CN(C)C)[C@H](C)CN([C@@H](C)CO)S2(=O)=O	-	-	-	.	.	.	.

Screens: PubChem BioAssay, Broad Institute
